# ELG1 DNA repair – ELG1-dependent DNA repair inhibition; HEK293T ELG1-luciferase reporter, luminescence, 16 h; DNA damage induced by 5-fluorouridine; Potency, µM (doses to about 46.1 µM), inactives show at the highest dose activity change, negative = inhibition, most hits filed as inhibitors; AID 504467; 330,000 compounds, 2.3% hits; further: potency means the concentration at half of the fitted maximal effect; nearly all actives have a fitted effect of over 55% in size
#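 Luminescence from the luciferase reporter, measured 30 min after ONE-Glo reagent at room temperature, was the read-out. Beforehand, 2,000 cells per well were exposed for 16 hr at 37 °C to 5-fluorouridine together with compound or vehicle.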
# TDP1 cell noCPT – qHTS for Inhibitors of human tyrosyl-DNA phosphodiesterase 1 (TDP1): qHTS in cells in absence of CPT; Potency, µM (doses to about 46.2 µM), for inactives: top-dose activity change, negative = growth inhibition, hits mostly inhibitors; AID 686978, 2013; 420,000 compounds, 15% hits; DT40 Tdp1-/- hTDP1 cells, no CPT, ATP luminescence, 48 h; further: potency means the concentration at half of the fitted maximal effect; nearly all actives have a fitted effect of over 55% in size
#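 No-CPT arm: Tdp1-/-;hTDP1 DT40 cells (400/well) plus compounds, incubated ≥48 hr at 37 °C. Readout CellTiter-Glo luminescence.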
# IL1B secr inh – inflammasome signaling inhibition, IL-1 beta readout; THP-1 LPS/ATP IL-1B secretion, AlphaLISA, 16 h; hits give low values; activity change, % at 57.5 µM; 360,000 compounds, 4.7% hits; in the data active means activity change below about -50%; inconclusive means mostly about -30% to -49%
#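 THP-1 cells pretreated 1 hr with compounds (up to 57.5 uM final), then stimulated with LPS (250 ng/mL final) plus ATP (1.25 mM final); secreted IL-1B measured by AlphaLISA after 16 hr, decreased signal indicating inhibition.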
# TDP1 cell CPT – DT40-hTDP1 cell growth loss with CPT; chicken DT40 Tdp1-/-;hTDP1 cells + 20 nM CPT, ATP luminescence, 48 h; Potency, µM (doses to about 46.2 µM), without a hit: top-dose activity change, negative = growth inhibition, most hits filed as inhibitors; 420,000 compounds, 12% hits; further: potency means the concentration at half of the fitted maximal effect; nearly all actives have a fitted effect of over 55% in size
#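 Chicken DT40 Tdp1-/- cells complemented with human TDP1, 400 cells/well, exposed to compounds plus 20 nM camptothecin for at least 48 h at 37 C; viability read as ATP content by CellTiter-Glo luminescence.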
# RORg inh – ROR gamma (mouse) transcription inhibition. Drosophila S2 Gal4-RORgamma UAS-luciferase reporter, 20 h. 310,000 compounds, 5.4% hits. Potency, µM (highest dose often 53.6 µM), without a hit: at the highest dose activity change, negative = inhibition, hits mostly inhibitors; further: potency means the concentration at half of the fitted maximal effect; nearly all actives have a fitted effect of over 60% in size
# Target sequence (P51450 whole entry, looked up, the tested form may be a part): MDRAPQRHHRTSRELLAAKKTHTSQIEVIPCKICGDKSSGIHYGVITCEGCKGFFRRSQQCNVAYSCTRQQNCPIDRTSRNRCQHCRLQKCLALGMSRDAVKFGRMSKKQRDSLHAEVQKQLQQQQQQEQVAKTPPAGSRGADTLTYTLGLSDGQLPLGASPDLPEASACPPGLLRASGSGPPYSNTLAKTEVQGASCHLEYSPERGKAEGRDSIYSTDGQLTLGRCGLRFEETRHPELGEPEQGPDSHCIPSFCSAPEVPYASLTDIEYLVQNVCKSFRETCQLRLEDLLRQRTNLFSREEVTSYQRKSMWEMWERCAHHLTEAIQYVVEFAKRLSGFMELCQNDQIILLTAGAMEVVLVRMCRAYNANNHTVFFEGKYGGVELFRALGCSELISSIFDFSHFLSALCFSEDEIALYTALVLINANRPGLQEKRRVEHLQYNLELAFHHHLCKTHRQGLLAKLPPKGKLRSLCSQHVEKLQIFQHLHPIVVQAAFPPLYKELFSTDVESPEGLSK
#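 Compounds are pin-transferred onto Drosophila Schneider cells expressing a copper-inducible Gal4–ROR gamma transactivation domain fusion. After 1 hr, copper sulfate is added to 700 uM final; luciferase is read 20 hr later.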
# VP16 counter – Gal4-VP16 reporter inhibition counter-screen. AID 2546. Potency, µM (doses to about 53.6 µM), without a hit: at the highest dose activity, negative = inhibition, actives largely listed as inhibitors. Drosophila S2 Gal4-VP16 UAS-luciferase, luminescence, 20 h. 310,000 compounds, 3.5% hits;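 further: Gal4-VP16 expression switched on by copper sulfate through the metallothionein promoter; potency means the concentration at half of the fitted maximal effect; nearly all actives have a fitted effect of over 50% in size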
# Active calls of the source: *; ? = inconclusive; / = no result shown; [ ] = another dose, or the depositor's remark. A selection: hits, their analogues and other compounds. The true share with any hit is near 21%. Unless noted, the call rests on the fitted dose curve; in most records, active means well fitted curve in the direction sought with a large enough effect; inconclusive means small, poorly fitted or top-dose-only effect, or another doubt; inactive means no such curve, though single readings can be large; an effect the other way counts as inactive or inconclusive. On the % scale 0 is the no-effect control and ±100 the full control effect.
SMILES,ELG1 DNA repair,TDP1 cell noCPT,IL1B secr inh,TDP1 cell CPT,RORg inh,VP16 counter
C[C@@H](c1ccccc1)N1C[C@H](COCc2ccccc2)Oc2cc(N3CC[C@H](O)C3)ccc2S1(=O)=O,/,20.6µM*,16.7,?,/,/
COc1cc(NS(=O)(=O)c2cn(C)cn2)cc(OC)c1OC,12.0%,27.2%,-5.0,-7.4%,-12.3%,-2.4%
CC1CCN(C(=O)CSc2nc3ccccc3s2)CC1,?,-13.9%,-14.5,11.8%,17.4%,11.3%
Cc1cccc(-c2nc3c4ccccc4nc(N4CCN(c5ccc(F)cc5)CC4)n3n2)c1,/,6.3%,/,5.6%,/,/
CCCC(=O)c1cc(F)c(N2CCN(S(=O)(=O)c3ccccc3)CC2)cc1C,?,11.2µM*,-58.8*,16.4µM*,0.1%,-9.6%
COc1ccc(CN2CCN(C(=O)c3ccco3)CC2)cc1OCc1ccccc1,?,14.6µM*,-19.2,?,?,-13.8%
S=c1[nH]nc(COc2ccccc2)n1/N=C/c1ccc(Br)s1,-4.3%,-28.1%,0.0,-20.7%,2.51µM*,?
CCCC1NC(=O)c2cccnc2-n2c1nc1ccc(Cl)cc1c2=O (stereo not drawn),/,-3.7%,-2.1,8.9%,/,/
COc1ccc(CN2C(=O)c3ccccc3C(/C=N\OCc3ccc(C)cc3)C2=O)cc1 (stereo not drawn),10.3%,20.6µM*,26.0,20.6µM*,12.4%,6.0%
Cc1c(C(=O)N2CC[C@@H]3CCCC[C@H]3C2)sc2ncnc(NCCc3ccccn3)c12,/,?,/,-12.3%[9.04 µM],/,/
Cn1nc(-c2ccc(Cl)cc2)c2cc(C(=O)NC3CC3)sc21,-16.9%,?,0.0,?,?,12.6µM*
CCCCC(CC)C(=O)Nc1cc(C(=O)NCCC)ccc1N1CCC2(CC1)CC(c1ccccc1)=NO2 (stereo not drawn),?,?,-16.7,6.51µM*,15.0%,0.5%
CCNc1cc(N2CCCC2)ccc1[N+](=O)[O-],7.7%,-16.8%,-10.8,4.9%,4.5%,-1.7%
CCOC(=O)C(=Cc1ccc(-c2ccsc2C(=O)OC)o1)C(=O)OCC,?,?,-4.5,25.9µM*,38.9%,2.1%
O=[N+]([O-])c1ccc(N2CCN(c3ccccc3Cl)CC2)cn1,9.4%,20.6µM*,-0.9,18.4µM*,25.7%,?
CC1CCN(C(c2ccc(F)cc2)c2sc3nc(-c4ccco4)nn3c2O)CC1 (stereo not drawn),/,5.1%,/,3.3%,/,/
CCOC(=O)c1sc2ncnc(N3CCN(C(=O)OCC)CC3)c2c1C,?,?,?,14.6µM*,-43.8%[0.365 µM],/
Cc1cc(C)c(S(=O)(=O)N2CCC(N3CCN(Cc4ccccc4)C(=O)C3=O)CC2)c(C)c1,/,-17.1%,/,-18.0%,/,/
Cc1ccc(NC(=O)c2nc[nH]c2C(=O)N(C)CCO)cc1,/,-13.5%,-18.4,1.4%,/,/
Cc1ccc(NC(=O)CSc2nnc(-c3cc4occc4n3C)n2-c2ccccc2C)c(C)c1,/,18.4µM*,/,?,/,/
Fc1cccc(CSc2ccc3nnc(-c4cccnc4)n3n2)c1,8.0%,16.4µM*,17.0,?,-17.8%,-6.8%
CCOC(=O)c1ccc(NC(=O)c2cc3c([nH]c2=O)CC(c2ccccc2)CC3=O)cc1 (stereo not drawn),/,-27.2%,/,11.3%,/,/
Cc1noc(C)c1NC(=O)N1C[C@H](O)COC[C@H]2O[C@@H](CC(=O)NCC3CCCCC3)CC[C@@H]21,/,-1.6%,19.1,12.6%,/,/
CC(C)CNC(=O)CSc1nc(-c2cccs2)cc(C(F)(F)F)n1,-3.3%,?,-1.3,?,-49.8%,-9.3%
